Drawing on PubChem BioAssay (NCATS), this text covers parasite growth, % of DMSO control for twelve compounds.

This assay is described as follows: qHTS profiling of the MIPE4 collection as inhibitors of Plasmodium falciparum (3D7) proliferation (AID 743344).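 Note: scaled between DMSO vehicle wells and 0.29 µM artemisinin as full inhibition.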 As to conditions: P. falciparum 3D7 in erythrocytes, SYBR Green DNA fluorescence, 72 h; at 28.5 µM unless noted. The procedure, abridged: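 Parasite DNA was quantified by SYBR Green I fluorescence (ex 485, em 535 nm) after overnight lysis in saponin/Triton buffer at room temperature. Cultures at 0.3% parasitemia and 2.5% hematocrit were first exposed to compound for 72 h at 37 C; signals were normalised to artemisinin (0.29 uM) and vehicle wells.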
In turn, `CNCC(O)c1ccc(O)cc1` (configuration not stated) came in with a parasite growth, % of DMSO control of 81.9%.

For the compound `CC(O)(CS(=O)(=O)c1ccc(F)cc1)C(=O)Nc1ccc(C#N)c(C(F)(F)F)c1` (configuration not stated), the parasite growth, % of DMSO control turned out to be 61.4%. Turning to `CN(C)CCN(C)CCc1ccc(Cl)c(Cl)c1`, the parasite growth, % of DMSO control came out at 50%. The figure for `Cn1cc(C2=C(c3cn(C4CCN(Cc5ccccn5)CC4)c4ccccc34)C(=O)NC2=O)c2ccccc21` is 11.5%; for `CC1=C2C[C@@H]3[C@@H](CC=C4C[C@@H](O)CC[C@@]43C)[C@@H]2CC[C@]12O[C@H]1C[C@H](C)CN[C@H]1[C@H]2C` it is 61.1%.

`O=C(O)C(=O)c1cn(Cc2ccccc2)c2ccc(-c3ccc(OC(F)(F)F)cc3)cc12`: the parasite growth, % of DMSO control amounted to 222%. The same measure for `C[C@@H]1[C@@H](C(=O)C[C@H]2O[C@@H]3O[C@]4(C)CC[C@@H]5[C@H](C)CC[C@@H]([C@H]2C)[C@@]35OO4)O[C@@H]2O[C@]3(C)CC[C@H]4[C@H](C)CC[C@@H]1[C@@]24OO3`: 20.5%.

In turn, `CNC(=O)N1N=C(c2ccc(N)cc2)c2cc3c(cc2CC1C)OCO3` (configuration not stated) returned a parasite growth, % of DMSO control of 269%.

`Cc1cc(SCc2sc(-c3ccc(C(F)(F)F)c(F)c3)nc2C)ccc1OCC(=O)O` displayed a parasite growth, % of DMSO control of 66.7%. The figure for `CNC(=O)c1ccc(N2C(=S)N(c3ccc(C#N)c(C(F)(F)F)c3)C(=O)C23CCC3)cc1F` is 36.9%; for `C[C@@H]1O[C@@H](O[C@H]2C[C@@H](O)[C@]3(CO)[C@H]4[C@H](O)C[C@]5(C)[C@@H](C6=CC(=O)OC6)CC[C@]5(O)[C@@H]4CC[C@]3(O)C2)[C@H](O)[C@H](O)[C@H]1O` it is 81.9%; for `Cc1sc2c(c1C)C(c1ccc(Cl)cc1)=N[C@@H](CC(=O)OC(C)(C)C)c1nnc(C)n1-2` it is 16.3%.
